High-throughput results deposited in PubChem BioAssay by National Center for Advancing Translational Sciences (NCATS).
TDP1 cell CPT: qHTS for Inhibitors of human tyrosyl-DNA phosphodiesterase 1 (TDP1): qHTS in cells in presence of CPT; Potency, µM (titrated, usually from 46.2 µM), for inactives: at the top dose activity change, negative = growth inhibition, actives largely listed as inhibitors; chicken DT40 Tdp1-/-;hTDP1 cells + 20 nM CPT, ATP luminescence, 48 h; actives 12% (n = 420,000); also: potency is read from the fitted curve at half-maximal effect; % is scaled to controls: 0 for no effect and ±100 for the full control effect; nearly all actives have a fitted effect of over 55% in size
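Chicken DT40 Tdp1-/- cells complemented with human TDP1, 400 cells/well, exposed to compounds plus 20 nM camptothecin for at least 48 h at 37 C; viability read as ATP content by CellTiter-Glo luminescence.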
uPA generation: qHTS for Inhibitors of Cell Surface uPA Generation. cell surface uPA generation assay, qHTS. actives 0.31% (n = 330,000). AID 540303, 2011. Potency, µM (titrated, usually from 38.3 µM), inactives show at the top dose activity change, negative = inhibition, actives largely listed as inhibitors; active = well fitted inhibition curve with a large enough effect; inconclusive = small, poorly fitted or top-dose-only effect; inactive = no such curve, though single readings can be large or run the other way; tested in mouse RAW 264.7 cells; also: potency is read from the fitted curve at half-maximal effect; % is scaled to controls: 0 for no effect and ±100 for the full control effect; nearly all actives have a fitted effect of over 55% in size
miR-21 reporter: qHTS Assay for Modulators of miRNAs and/orActivators of miR-21 | HeLa miR-21 FLuc reporter, luciferase, 48 h | Potency, µM (titrated, usually from 38.3 µM), for the others: at the highest dose activity change, positive = activation, most hits filed as activators | 340,000 tested, under 10 active | AID 2288, 2010;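 also: % of control where 0% means no effect; miR-21 action dims this reporter so a rising signal means less miR-21 action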
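Compounds were titrated across several concentrations (up to approximately 40 uM) and incubated 48 hours with HeLa miR-21-FLuc reporter cells (miR-21 target sequence downstream of FLuc, endogenous miR-21). Readout was firefly luciferase luminescence after lytic detection reagent.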
TDP1 cell noCPT: qHTS for Inhibitors of human tyrosyl-DNA phosphodiesterase 1 (TDP1): qHTS in cells in absence of CPT. DT40 Tdp1-/- hTDP1 cells, no CPT, ATP luminescence, 48 h. Potency, µM (highest dose often 46.2 µM), for the others: at the top dose activity change, negative = growth inhibition, hits mostly inhibitors. actives 15% (n = 420,000). AID 686978, 2013; also: potency is read from the fitted curve at half-maximal effect; % is scaled to controls: 0 for no effect and ±100 for the full control effect; nearly all actives have a fitted effect of over 55% in size
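No-CPT arm: Tdp1-/-;hTDP1 DT40 cells (400/well) plus compounds, incubated ≥48 hr at 37 °C. Readout CellTiter-Glo luminescence.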
TDP1 inh: qHTS Assay for Inhibitors of Tyrosyl-DNA Phosphodiesterase (TDP1); recombinant TDP1, AlphaScreen DNA substrate cleavage; Potency, µM (doses to about 130 µM), for inactives: at the highest dose activity change, negative = inhibition, most hits filed as inhibitors; actives 0.28% (n = 350,000); also: potency is read from the fitted curve at half-maximal effect; % is scaled to controls: 0 for no effect and ±100 for the full control effect; nearly all actives have a fitted effect of over 40% in size
Target sequence (Q9NUW8 whole entry, looked up): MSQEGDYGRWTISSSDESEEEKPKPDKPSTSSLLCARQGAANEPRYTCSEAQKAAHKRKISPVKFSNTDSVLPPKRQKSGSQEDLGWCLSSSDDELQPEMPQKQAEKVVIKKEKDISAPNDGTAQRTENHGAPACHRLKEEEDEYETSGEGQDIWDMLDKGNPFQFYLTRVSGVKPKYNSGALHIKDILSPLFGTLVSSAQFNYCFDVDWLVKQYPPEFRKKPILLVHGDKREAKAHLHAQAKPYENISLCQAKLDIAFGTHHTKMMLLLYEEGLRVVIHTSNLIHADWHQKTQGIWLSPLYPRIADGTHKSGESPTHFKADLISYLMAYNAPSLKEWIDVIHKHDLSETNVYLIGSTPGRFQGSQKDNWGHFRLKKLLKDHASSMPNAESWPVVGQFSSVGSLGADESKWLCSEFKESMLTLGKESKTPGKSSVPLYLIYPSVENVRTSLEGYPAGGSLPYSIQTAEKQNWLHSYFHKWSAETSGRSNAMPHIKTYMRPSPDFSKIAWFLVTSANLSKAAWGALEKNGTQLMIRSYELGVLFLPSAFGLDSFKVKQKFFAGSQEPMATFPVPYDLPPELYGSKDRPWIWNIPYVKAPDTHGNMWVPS
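Tdp1 1 nM final; 15 min RT w/ cpd; substrate 15 nM, 5 min; beads 10 ug/ml, 10 min; AlphaScreen read. Neg ctrl: no enzyme.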
Active calls of the source: *; u = inconclusive; x = no result given; [ ] = remark or other dose. The list is not random: actives were taken first. Their share in the collection is about 16%. Unless noted, calls follow the shape of the dose curve; as a rule, active = well fitted curve in the direction sought with a large enough effect; inconclusive = small, poorly fitted or top-dose-only effect, or another doubt; inactive = no such curve, though single readings can be large; an effect the other way counts as inactive or inconclusive.

SMILES	TDP1 cell CPT	uPA generation	miR-21 reporter	TDP1 cell noCPT	TDP1 inh
Cc1cc(-c2ccc(C)c(S(=O)(=O)NC(c3cccs3)C(C)C)c2)on1 (stereo not given)	18µM*	x	1%	18µM*	8%
COc1ccc(-c2cc(=O)n3[nH]cnc3n2)cc1	0%	x	7%	-4%	5%
COc1ccc(-c2noc(CCC(=O)Nc3ccc(C)c(C)c3)n2)cc1	-27%	-11%	-10%	-25%	-1%
CCOC(=O)CN1C(=O)N[C@@H](c2cccs2)C(C(=O)OC)=C1C	u	12%	x	u	7%[12.3 µM]
CN(C)S(=O)(=O)c1ccc(Cl)c(NC(=O)COC(=O)/C=C/c2ccco2)c1	3%	5%	3%	-15%	50µM*
Cc1ccc2oc(-c3ccc(C)c(NC(=O)c4ccc(-c5ccccc5[N+](=O)[O-])o4)c3)nc2c1	x	x	-65%	x	1%
Cc1sc(NC(=O)c2ccco2)c(C(c2ccncc2)N2CCOCC2)c1C (stereo not given)	-27%	7%	1%	u	6%
CCOc1cc(C(=O)NCCc2csc(-c3ccc(C)cc3)n2)cc(OCC)c1OCC	u	x	13%	16µM*	-3%
CCCCCCN1C[C@@H](O)[C@H](n2cc(C3CC3)nn2)C[C@@H]1c1ccc(C)cc1	-20%	x	x	u	x
CCC(=O)Nc1ccc2nc(C3CC3)n(Cc3ccc(C(C)(C)C)cc3)c(=O)c2c1	18µM*	-6%	-86%	15µM*	x
CN(C)S(=O)(=O)c1ccc(NC(=O)c2cc(F)c(F)cc2Cl)cc1	-23%	1%	-4%	-29%	0%
Oc1ccc(/C=N/N2CCN(C3c4ccccc4-c4ccccc43)CC2)cc1	-11%	-1%	1%	-19%	8%
O=C(CSc1cn(CCNC(=O)c2ccccc2F)c2ccccc12)Nc1ccc(F)cc1	23µM*	x	29%	23µM*	6%
Cc1ccc(C(=O)Nc2cc(S(=O)(=O)N3CCOCC3)ccc2N2CCCC2)cc1	-15%	-9%	x	u	2%
CN(Cc1ccc(-n2cccn2)cc1)Cc1cn(C)nc1-c1ccccc1F	-9%	0%	-1%	-27%	3%
O=C1c2ccc(Cl)cc2S(=O)(=O)c2cccc(C(=O)N3CCC(Cc4ccccc4)CC3)c21	u	u	x	23µM*	6%
CC(C)[C@H](NC(=O)c1ccco1)C(=O)NC12CC3CC(CC(C3)C1)C2	u	-3%	-2%	-26%	3%
O=C(O)c1cccc(NC(=S)N/N=C/c2ccccc2OCc2cccc(Br)c2)c1	23µM*	2%	-23%	u	x
CN(c1nc2ccccc2n2c(C3CC3)nnc12)S(=O)(=O)c1ccccc1	-27%	-6%	0%	u	x
CC(=O)Nc1ccc(Sc2ncccc2C(=O)Nc2ccc(OC(F)(F)F)cc2)cn1	6.5µM*	-6%	-19%	5.2µM*	5%
C=CCN(C(=O)CNC(=O)c1ccco1)C(C(=O)NC1CCCC1)c1cccs1 (stereo not given)	-20%	8%	-5%	-29%	0%
CC(C)(C)NC(=O)c1cc2c(ccc3ccccc32)oc1=O	1%	-3%	-37%	-29%	x
CCOC(=O)c1c(C)nc2sc(C(N)=O)c(N)c2c1-c1ccc(OC)cc1	u	5%	11%	21µM*	-1%
Cc1cc(-c2c(C)[nH]n(-c3ccc(Cl)cc3)c2=O)n[nH]1	7.3µM*	-7%	3%	13µM*	12%
Cc1ccc(S(=O)(=O)N2CCN(C(=O)c3c(-c4ccccc4)noc3C)CC2)cc1C	u	-1%	5%	-69%	0%
SMILES	TDP1 cell CPT	uPA generation	miR-21 reporter	TDP1 cell noCPT	TDP1 inh
Cc1ccc(SCc2ccc(C(=O)NCc3cccnc3)cc2)cc1	u	5%	0%	u	5%
CCCCOCCCNC(=O)C[C@@H]1C[C@@]2(C(=O)OC)CCCCC=C2N(Cc2ccccc2)C1=O	18µM*	x	x	13µM*	x
CC(C)c1cccc(-c2ccc3c(c2)S(=O)(=O)c2cccc(C(=O)NCc4ccco4)c2C3=O)c1	u	-5%	x	u	45µM*
COc1ccccc1N1CCN(C(C)C(=O)Nc2ccc(S(=O)(=O)N3CCOCC3)cc2)CC1 (stereo not given)	u	-7%	-1%	13µM*	-1%
CCn1c(SCC(=O)c2[nH]c(C)c(C(C)=O)c2C)nnc1-c1ccccc1	23µM*	-5%	17%	26µM*	0%
CCOC(=O)c1c(C)[nH]c(C)c1C(=O)COC(=O)/C=C/c1ccco1	-11%	-1%	x	-19%	4%
CCCOC(=O)c1ccc(NC(=O)Cn2nnc3sc4c(c3c2=O)CCC(C(C)(C)C)C4)cc1 (stereo not given)	18µM*	x	13%	8.2µM*	2%
O=C(Nc1cc(Cl)ccc1N1CCOCC1)c1ccco1	1%	-1%	4%	-9%	2%
CCOC(=O)c1sc(=S)n(-c2ccccc2OC)c1N	u	-6%	-9%	23µM*	6%
CC(C)(C)C1CCc2c(sc(NC(=O)CSc3nnc(-c4ccccc4)o3)c2C#N)C1 (stereo not given)	u	-1%	-14%	u	-5%
CCOC(=O)C1CCN(S(=O)(=O)c2ccc(CC)cc2)CC1	21µM*	0%	-2%	u	11%
C[C@H]1CN=C(N(C)C)N1CC1CCC(C(C)(C)C)CC1 (stereo not given in full)	13µM*	u	x	12µM*	x
CCCC1C(=O)Nc2ccccc2N1C(=O)c1cccc(C)c1 (stereo not given)	-26%	3%	2%	-11%	x
COc1ccc(N2CCN(S(=O)(=O)CCNC(=O)c3ccc(OC(C)C)cc3)CC2)cc1	-2%	x	1%	-18%	5%
Cc1ccc2c(c1)cc(CN(Cc1ccc3c(c1)OCO3)C(=O)c1ccccc1)c1nnnn12	u	5%	1%	21µM*	3%
CCc1cc(=O)oc2c(C)c3c(cc12)CN(CCc1ccccc1OC)CO3	-41%	x	-8%	21µM*	5%
Cc1ccc(N=C2NC(=O)/C(=C/c3cccs3)S2)cc1C	13µM*	-1%	-18%	10µM*	3%
O=C(NCC1CCCN(C(=O)c2cscn2)C1)c1ccc(-c2ccccc2)cc1 (stereo not given)	-29%	-4%	7%	21µM*	-5%
Cc1cccnc1C(NC(=O)C1CCN(CCOc2ccc(F)cc2)CC1)c1ccc(Cl)cc1 (stereo not given)	u	x	x	16µM*	x
